Sampled rows, rich in hits. Any-hit rate of the full collection: about 15%.
HCV inhibitor: inhibitors of hepatitis C virus infection. Huh7.5.1 HCVcc-Cre infection, luciferase reporter, 44 h. Potency, µM (highest dose often 41.8 µM), for the others: at the top dose activity change, negative = inhibition, hits mostly inhibitors. 3.4% of 340,000 active. AID 651820; note: potency is the fitted concentration of half-maximal effect; % is set by controls: 0 for no effect and ±100 for the full control effect
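Infectious HCVcc-Cre (~0.5 moi) was added to cells just after compound, with cells seeded 4 h earlier at 1,000 per well. Luciferase activity after 44 h culture reported infection; substrate was incubated 15 min at room temperature before reading.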
HCMV inh: inhibitors of human cytomegalovirus; HFF cells, HCMV-luciferase reporter, 72 h; hits give low values; 4.5% of 410,000 active; activity change, negative = inhibition, % at 57.5 µM; in the data active = activity change below about -60%; inconclusive = no clear call, values can overlap the other calls; inactive = above about -39%; note: % is set by controls: 0 for no effect and ±100 for the full control effect
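Compounds were evaluated in HFFs infected with an HCMV luciferase reporter virus (MOI 1 PFU/cell). Luciferase in lysates collected 72 h post infection served as the replication measure.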
Pf growth 96h: P. falciparum growth inhibition at 96 hour, primary screen for plastid delayed-death inhibitors; P. falciparum luciferase reporter growth, 96 h; Potency, µM (highest dose often 28.7 µM), for inactives: at the top dose activity change, negative = inhibition, most hits filed as inhibitors; 6.9% of 320,000 active; note: potency is the fitted concentration of half-maximal effect; % is set by controls: 0 for no effect and ±100 for the full control effect
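Two parasite generations (96 h, 37 C, 5% CO2) of compound exposure in infected erythrocytes (0.05% parasitemia, 2% hematocrit). Luciferase-reporter P. falciparum; decreased luminescence indicates inhibited growth, aimed at apicoplast-acting delayed death.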
Pf growth 48h: inhibits P. falciparum growth in the first generation, 48 h | P. falciparum luciferase growth in erythrocytes, 48 h | Potency, µM (series often up to 28.7 µM), for inactives: top-dose activity change, negative = inhibition, actives largely listed as inhibitors | 5.9% of 310,000 active; note: potency is the fitted concentration of half-maximal effect; % is set by controls: 0 for no effect and ±100 for the full control effect
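Luciferase-expressing P. falciparum in infected erythrocytes (2% hematocrit, 0.1% parasitemia final) in RPMI 1640/0.5% Albumax were exposed to compound for 48 hours at 37 C, 5% CO2; growth read as luminescence.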
SARS PLP yeast: SARS-CoV PLP inhibition in yeast; S. cerevisiae expressing SARS-CoV PLpro, growth rescue; Potency, µM (series often up to 32.9 µM), for inactives: at the top dose activity, positive = growth rescue, actives largely listed as activators; 0.19% of 330,000 active; AID 485353; calls by dose curve; note: potency is the fitted concentration of half-maximal effect; 0% is about no effect; nearly all actives have a fitted effect of over 55% in size
Sm TGR inh: inhibitors of Schistosoma mansoni thioredoxin glutathione reductase; purified TGR, DTNB reduction, TNB absorbance 405 nm; 3% of 360,000 active; Q962Y6; AID 485364; Potency, µM (series often up to 114 µM), inactives show at the top dose activity change, negative = inhibition, most hits filed as inhibitors; note: potency is the fitted concentration of half-maximal effect; % is set by controls: 0 for no effect and ±100 for the full control effect; nearly all actives have a fitted effect of over 60% in size
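First, TGR (20 nM dispensed) and NADPH were mixed with compound. Second, a 15 min room-temperature incubation followed. Third, further NADPH and then DTNB were added to start the reaction. Finally, TNB absorbance was monitored kinetically.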
An asterisk follows results filed as active; [ ] = dose if it differs, or a comment. Unless noted, calls come from the whole dose curve; as a rule, active = well fitted curve in the direction sought with a large enough effect; inconclusive = small, poorly fitted or top-dose-only effect, or another doubt; inactive = no such curve, though single readings can be large; an effect the other way counts as inactive or inconclusive.

For COc1ccc(OC)c(NC(=O)c2nnn(CC(=O)Nc3ccc(C(C)C)cc3)c2N)c1 the results were HCMV inh -62.7* and Sm TGR inh 3.6%.
For COc1cccc(NC(=O)CN(C)C(=O)c2cc(C)oc2C)c1 the results were HCV inhibitor -10.7%, HCMV inh -7.6, Pf growth 96h -3.9%, Pf growth 48h -18.1%, SARS PLP yeast -14.7% and Sm TGR inh 0.4%.
`CCC1CN(C(=O)N2CCC(C(=O)NCCc3ccccc3C)CC2)c2ccccc2O1` (stereo not given) gave HCMV inh 36.4 and Sm TGR inh -8.0%.
For COc1cc(C2C3=C(Nc4ncnn42)c2ccccc2CC3)cc(OC)c1OC (stereo not given) the results were HCV inhibitor inconclusive, HCMV inh -88.7*, Pf growth 96h inconclusive, Pf growth 48h inconclusive, SARS PLP yeast -1.7% and Sm TGR inh inconclusive.
Screening COCC(=O)N/N=C\c1ccc(OC/C=C/c2ccccc2)c(OC)c1 returned HCV inhibitor -15.6%, HCMV inh -0.5, Pf growth 96h -3.3%, Pf growth 48h 4.65µM*, SARS PLP yeast -1.6% and Sm TGR inh -5.5%.
Screening CS(=O)(=O)Nc1ccccc1-c1ccc2nccn2c1 returned HCMV inh -0.1.
Screening CCC1CCc2c(sc(NC(=O)C3c4ccccc4Oc4ccccc43)c2C(=O)OC)C1 (stereo not given) returned HCMV inh -20.3 and Sm TGR inh 11.6%.
For Cc1cc(-c2n[nH]c(=S)n2/N=C/C(Cl)=C/c2ccccc2)n[nH]1 the results were HCV inhibitor 11.4%, HCMV inh 76.1, Pf growth 96h inconclusive, Pf growth 48h -16.3%, SARS PLP yeast -20.0% and Sm TGR inh -2.0%.
`CCCCNC(=O)C1(C)CCCCN1C(=O)c1ccc(C#N)cc1` (stereo not given) gave HCMV inh -24.1.
For CCNc1nc(SCC(=O)Nc2ccc(Cl)c(Cl)c2)nc(N2CCOCC2)n1 the results were HCV inhibitor inconclusive, HCMV inh 3.1, Pf growth 96h -0.6%, Pf growth 48h inconclusive, SARS PLP yeast -0.7% and Sm TGR inh -5.4%.
For O=c1c2ccccc2nc(-c2ccco2)n1CCCn1ccnc1 the results were HCV inhibitor 0.9%, HCMV inh -24.2, Pf growth 96h inconclusive, Pf growth 48h -2.4%, SARS PLP yeast -1.6% and Sm TGR inh 5.0%.
For COc1ccc(NC(=O)CSc2nc(-c3cccs3)cc(C(F)(F)F)n2)cc1OC the results were HCMV inh -68.7* and Sm TGR inh 5.5%.
Screening C[C@H]1COc2cccc(N3CCCC3)c2S(=O)(=O)N1 returned HCMV inh -16.0.
`COc1ccc(NC(=O)C2CCCN(C(=O)Nc3ccc(OC)cc3)C2)cc1` (stereo not given) gave HCV inhibitor -12.4%, HCMV inh -22.4, Pf growth 96h 10.4µM*, Pf growth 48h 21.6%, SARS PLP yeast -1.6% and Sm TGR inh -0.9%.
Screening COc1ccc(CN(Cc2cc3ccc(C)cc3[nH]c2=O)Cc2nnnn2C2CCCC2)cc1 returned HCV inhibitor -12.7%, HCMV inh 7.7, Pf growth 96h inconclusive, Pf growth 48h inconclusive, SARS PLP yeast -2.6% and Sm TGR inh -5.4%.

Screening results: PubChem, National Center for Advancing Translational Sciences (NCATS)
